# Data reported in PubChem BioAssay (Tox21).
# Results filed as inconclusive are left out. The source made the active and inactive calls. Calls follow the shape of the full dose curve.
# Assay: p53 small molecule agonists, cell-based qHTS assay: qHTS cell viability counter screen (AID 1963581); also: nearly all actives have a fitted effect of over 45% in size
# Conditions: p53RE-bla HCT-116 viability, ATP luminescence, 16 h; series mostly up to 66 µM; activity change, negative = cytotoxicity: at the top concentration
# Source text: National Center for Advancing Translational Sciences [NCATS]
# Division of Preclinical Innovation [DPI]
# U.S. Environmental Protection Agency [EPA]
# National Institutes of Environmental Health Sciences [NIEHS]
# National Toxicology Program [NTP]
# U.S. Food and Drug Administration [FDA]
# p53, a tumor suppressor protein, is activated following cellular insult, including DNA damage and other cellular stresses. The activation of p53 regulates cell fate by inducing DNA repair, cell cycle arrest, apoptosis, or cellular senescence. The activation of p53, therefore, is a good indicator of DNA damage and other cellular stresses. The CellSensor p53RE-bla HCT-116 cell line (Invitrogen) contains a stably integrated beta-lactamase reporter gene under control of the p53 response elements. The activation of the reporter gene under culture conditions can be detected by fluorescence intensity. This cell line was used to screen the Tox21 compound library in a 1536-well plate format and to identify agonists that activate the p53 signaling pathway. The cytotoxicity of the Tox21 compound library against the p53 RE-bla HCT-116 cell line was tested in parallel by measuring the intra cellular ATP content in the same wells.
# Tox21 Assay Protocol Summary:
# The p53RE-bla cells were dispensed at 4,000 cells/5 ul/well in 1536-well black wall/clear bottom plates using a Multidrop dispenser. After the assay plates were incubated at a 37 C/5% CO2 incubator for 5 hours, 23 nL of compounds dissolved in DMSO, positive controls or DMSO only was transferred to the assay plate by a pin tool. The plates were incubated at 37 C for 16 hours. After 1 uL of LiveBLAzerTM B/G FRET substrate was added using a Flying Reagent Dispenser, the plates were incubated at room temperature for 2 hours, and fluorescence intensity was measured by an Envision plate reader. For cell viability readout that measures cytotoxicity, 4 ul/well of CellTiter-Glo reagent was added into the assay plates using a Flying Reagent Dispenser. After 30 min incubation at room temperature, the luminescence intensity in the plates was measured using a ViewLux plate reader.
# % is scaled to controls: 0 for no effect and ±100 for the full control effect; potency is read from the fitted curve at half-maximal effect.
Structure (SMILES),Potency,"activity change, negative = cytotoxicity"
O=C(Nc1ccc(Oc2ccc(Cl)cc2)c(Cl)c1)c1cc(I)cc(I)c1O,5 µM (active),
CCN(CC)c1ccc(C(=C2C=CC(=[N+](CC)CC)C=C2)c2cc(S(=O)(=O)O)ccc2S(=O)(=O)[O-])cc1,17.8 µM (active),
COC=O,,-1.7% [at 5.99 µM] (inactive)
C(=C\c1ccccc1)/CN1CCN(C(c2ccccc2)c2ccccc2)CC1,,-5.48% [at 30.3 µM] (inactive)
O=C(O)C(=O)Cc1ccccc1,,-7.38% (inactive)
CCC1OCC(COc2ccc(Oc3ccccc3)cc2)O1 (stereo not given),,-6.62% (inactive)
CCCCOC(=O)CO,,-16.4% (inactive)
CCC(Cl)C(Cl)C(Cl)CC(Cl)C(Cl)C(C)Cl (stereo not given),,0.357% (inactive)
C=C[Si](OC(C)=O)(OC(C)=O)OC(C)=O,,5.72% (inactive)
Cc1coc2ccccc2c1=O,,7.83% [at 30.3 µM] (inactive)
CCc1oc2ccccc2c1C(=O)c1cc(I)c(O)c(I)c1,,-7.39% [at 30.3 µM] (inactive)
CC(=O)OC(C(=O)c1ccccc1)c1ccccc1 (stereo not given),,3.36% (inactive)
CC(C)C(=O)OCCc1ccccc1,,0.635% (inactive)
CCCCCCOC(=O)c1ccc(O)cc1,,2.5% (inactive)
Nc1nc2ccccc2n1Cc1ccc(F)cc1,,-12.7% [at 30.3 µM] (inactive)
C(=C(c1ccccc1)c1ccccc1)c1ccccc1,,-0.589% (inactive)
CCCCCCCCCO,,9.25% (inactive)
CCCOC(=O)CCCCC(=O)OCCC,,0.325% (inactive)
CC(C)(C)C(=O)c1ccccc1,,-12.6% (inactive)
CCC(CC)Nc1ccc(C)c(C)c1,,6.2% (inactive)

Structure (SMILES),Potency,"activity change, negative = cytotoxicity"
CCCCCCCCC(CCCCCC)C(=O)O (stereo not given),,-10.2% (inactive)
C1CCCCCCCCCCC1,,9.85% [at 13.5 µM] (inactive)
CCCCCC(CO)CCC (stereo not given),,-1.62% (inactive)
CCCCCCCC/C=C\CCCCCCCC(=O)OCCO,,1.66% (inactive)
Oc1cc(Cl)cc(Cl)c1Cl,,-34.7% (inactive)
CCCCCCCCCC(C)C=O (stereo not given),,-2.9% (inactive)
CC(=O)c1c(C)c([N+](=O)[O-])c(C(C)(C)C)c([N+](=O)[O-])c1C,,-9.4% (inactive)
CS(=O)(=O)Nc1ccc([N+](=O)[O-])cc1Oc1ccccc1,inactive,
CCCCCCCCCCOC(=O)c1ccccc1C(=O)OCCCCCCCC,,-7.63% (inactive)
CO[C@]1(NC(=O)CSC(F)F)C(=O)N2C(C(=O)O)=C(CSc3nnnn3CCO)CO[C@H]21,,-15.2% [at 30.3 µM] (inactive)
CCC(=O)C1CC(C(C)C)CC=C1C (stereo not given),,-10.8% (inactive)
CCCCC(CC)COC(=O)CCCCC(=O)OCc1ccccc1 (stereo not given),,6.31% (inactive)
C[C@H](NC(CCc1ccccc1)C(=O)O)C(=O)N1CCC[C@H]1C(=O)O (stereo not given in full),,-0.845% [at 30.3 µM] (inactive)
CCNC(=O)/C=C/c1cccc(Br)c1,,1.19% [at 30.3 µM] (inactive)
CCOc1ccc(N=Nc2ccc(/C=C/c3ccc(N=Nc4ccc(OCC)cc4)cc3S(=O)(=O)O)c(S(=O)(=O)O)c2)cc1,,-6.16% (inactive)
CO[Si](C)(OC)OC,,-10.5% (inactive)
CC(Cc1ccccc1)(NC(=O)CN)c1ccccc1 (stereo not given),,-3.03% [at 30.3 µM] (inactive)
COC(=O)CCCCCCCC(=O)OC,,-4.41% (inactive)
Fc1ccccc1[C@@H](F)COC1CCC(Nc2ncnc3[nH]ncc23)CC1 (stereo not given in full),,9.04% (inactive)
COc1cc2c(cc1OC)-c1cc(=Nc3c(C)cc(C)cc3C)n(C)c(=O)n1CC2,,-10.6% [at 30.3 µM] (inactive)
